The values that follow come from PubChem BioAssay AID2711 (National Center for Advancing Translational Sciences (NCATS), 2010).

SMILES strings stand for the structures. The list shows a part of the results. Inconclusive results are not listed. Unmarked numbers belong to inactive results. Activity calls are given as the source filed them. Calls follow the shape of the dose curve; as a rule, active = well fitted inhibition curve with a large enough effect; inconclusive = small, poorly fitted or top-dose-only effect; inactive = no such curve, though single readings can be large or run the other way.
% is scaled to controls: 0 for no effect and ±100 for the full control effect; potency is read from the fitted curve at half-maximal effect.

The nature of this test: Counterscreen for RECQ1 Inhibitors: ADP Fluorescence Polarization Displacement Assay. Also: nearly all actives have a fitted effect of over 45% in size. The following applies: series mostly up to 228 µM; activity change, negative = inhibition: at the top concentration. The source says: In order to gain further insight into the mode of action of the RECQ1 screening hits, we have profiled them in a set of miniaturized fluorescence polarization assays designed to report on compounds which competitively displace either co-substrate (ATP or DNA). The appropriate fluorescently-labeled probe was used: BODIPY Texas Red-labeled ADP was expected to be competed off by ATP-competitive inhibitors, while single-TAMRA labeled forked-duplex or short single-stranded DNA molecules served as probes for DNA-competitive compounds.
Three uL of reaction buffer (25 mM Tris-HCl (pH 8.0), 5 mM NaCl, 2 mM MgCl2, 1mM DTT, 0.01% Tween- 20, and 2.5 ug/ml poly(dI-dC), containing 300 nM RECQ1 and 500 nM BODIPY Texas Red-ADP (Invitrogen) were dispensed into a 1536-well Greiner black assay plate via solenoid-valve based nanoliter dispensers; 500 nM BODIPY Texas Red-ADP without RECQ1 protein served as a fully-displaced control. Compounds (23 nl each in columns 5-48) were transferred via a Kalypsys pintool equipped with a 1536-pin array. The plates were incubated for 15 min at room temperature and were then transferred into a ViewLux high-throughput CCD imager, where the endpoint fluorescence polarization was measured using 525 nm excitation and 598 nm emission protocol.
On the technique in general: Counterscreens check selectivity or assay interference.
Take `O=C(NC(Cc1c[nH]c2ccccc12)C(=O)O)/C(=C/c1ccco1)NC(=O)c1ccccc1` (configuration not stated): the “activity change, negative = inhibition” value is 8.72%.

For `O=C(OCC1O[C@@H](OC(=O)c2cc(O)c(O)c(O)c2)[C@@H](OC(=O)c2cc(O)c(O)c(O)c2)[C@@H](OC(=O)c2cc(O)c(O)c(O)c2)[C@@H]1OC(=O)c1cc(O)c(O)c(O)c1)c1cc(O)c(O)c(O)c1` (some centres not stated), the “activity change, negative = inhibition” value is -12.5% [at 91.9 µM].

In the case of `CC1Cc2ccccc2N1C(=O)CSc1nnc(-c2ccc(S(=O)(=O)N3CCCC3)cc2)n1C` (configuration not stated), the “activity change, negative = inhibition” value is 3.82%.

Take `O=C(NC(Cc1ccccc1)C(=O)N1CCCC1C(=O)O)c1ccccc1` (configuration not stated): the “activity change, negative = inhibition” value was -0.948%.

Turning to `CC(=O)Nc1ccc(Nc2c3ccccc3nc3ccccc23)cc1`, the “activity change, negative = inhibition” value was 34.5% [at 91.9 µM].

For the molecule `O=C(N/N=C/c1sc(N2CCCCC2)nc1-c1cccs1)c1cccnc1`, the “activity change, negative = inhibition” value was 59.1% [at 91.9 µM].

Turning to `O=C(O)CCn1c(SCc2cc(=O)n3ccccc3n2)nc2ccsc2c1=O`, the “activity change, negative = inhibition” value is 0.643%.

Take `c1ccc(CSc2nnc(-c3ccco3)c(-c3ccco3)n2)cc1`: the Potency was 50.1 µM (active).

As for `CC(C)C1N=C2c3ccccc3N=C(SCC(=O)c3ccc(O)c(O)c3)N2C1=O` (configuration not stated), the “activity change, negative = inhibition” value was -10.2% [at 91.9 µM].

On to `COc1cc(C2C(C(=O)c3ccc(C)o3)=C(O)C(=O)N2CCc2ccccc2)ccc1O` (configuration not stated), for which the “activity change, negative = inhibition” value was 6.79%.

As to `O=C(CCn1nnc2ccccc2c1=O)N[C@@H](Cc1c[nH]c2ccccc12)C(=O)O`, the “activity change, negative = inhibition” value is 6.93%.

Take `O=C(NCc1ccccc1)C1=C[C@@H](C2CCCCC2)C[C@@H](OCc2ccc(CO)cc2)O1`: the “activity change, negative = inhibition” value was -3.38% [at 91.9 µM].
